# Values joined by “and” are separate entries in the source; they are usually repeats but may differ in a detail not shown here. Equal values may be shown once. Inconclusive results are not listed. Entries that show only a call come without a potency. More than one record can exist for a structure, and the calls need not agree. Active and inactive are the calls of the source. Unless noted, calls follow the shape of the dose curve; as a rule, active = well fitted curve in the direction sought with a large enough effect in the repeat runs; inconclusive = weak or mixed curves; inactive = no such curve, though single readings can be large; an effect the other way counts as inactive or inconclusive.
# Tests used:
# [1] = Human pregnane X receptor (PXR) small molecule agonists, qHTS cell viability counter screen (AID 1346977); also: nearly all actives have a fitted effect of over 50% in size; also: potency is read from the fitted curve at half-maximal effect
# Method in brief: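 PXR-Luc HepG2 cells in medium with 5% charcoal-stripped FBS were pre-incubated 5hr, then exposed to compounds for 24hr at 37C. Viability was read in the same wells by CellTiter-Fluor fluorescence, reagent added after 23hr with a 1hr incubation.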
# [2] = Caspase-3/7 induction in HepG2 cells by small molecules, qHTS assay (AID 1346978); also: nearly all actives have a fitted effect of over 15% in size
# Method in brief: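 Wild-type HepG2 cells (2,000/well) were settled 5 h at 37 C, 5% CO2, then exposed to compounds in DMSO for 17 h. Caspase-3/7 activity was read by luminescence 30 min after adding Caspase-Glo 3/7 reagent at room temperature.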
# [3] = Caspase-3/7 induction in CHO-K1 cells by small molecules, qHTS cell viability counter screen (AID 1346979); also: nearly all actives have a fitted effect of over 35% in size; also: potency is read from the fitted curve at half-maximal effect
# Method in brief: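 Wild-type CHO-K1 cells were seeded at 1,500 per well, rested 5hr at 37 C, then exposed to compounds in DMSO. After 16hr, CellTiter-Fluor reagent was added and fluorescence read 1hr later as the viability measure.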
# [4] = Caspase-3/7 induction in CHO-K1 cells by small molecules, qHTS assay (AID 1346980); also: nearly all actives have a fitted effect of over 15% in size
# Method in brief: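 Wild-type cells were seeded at 1,500 per well and settled 5 hr at 37 C, 5% CO2, then exposed to DMSO-dissolved compounds for 17 hr. Caspase-Glo 3/7 reagent was added, and luminescence was read after 30min at room temperature.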
# [5] = Caspase-3/7 induction in HepG2 cells by small molecules, qHTS cell viability counter screen (AID 1346981); also: nearly all actives have a fitted effect of over 30% in size; also: potency is read from the fitted curve at half-maximal effect
# Method in brief: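 Viability determined by CellTiter-Fluor fluorescence in HepG2 wells also used for the luminescent Caspase-Glo 3/7 read. Compounds were present for 16 hr at 37 C, 5% CO2 before reagent addition.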
# [6] = target: Nuclear receptor subfamily 1 group I member 2 (Rattus norvegicus) (UniProt Q9R1A7); test: Rat pregnane X receptor (rPXR) activation by small molecules, qHTS assay (AID 1346983); details: rPXR luciferase reporter cells, One-Glo luminescence, 24 h; stronger effect = higher value; also: nearly all actives have a fitted effect of over 20% in size
# Chain of Nuclear receptor subfamily 1 group I member 2 (Rattus norvegicus) (Q9R1A7 whole entry, looked up): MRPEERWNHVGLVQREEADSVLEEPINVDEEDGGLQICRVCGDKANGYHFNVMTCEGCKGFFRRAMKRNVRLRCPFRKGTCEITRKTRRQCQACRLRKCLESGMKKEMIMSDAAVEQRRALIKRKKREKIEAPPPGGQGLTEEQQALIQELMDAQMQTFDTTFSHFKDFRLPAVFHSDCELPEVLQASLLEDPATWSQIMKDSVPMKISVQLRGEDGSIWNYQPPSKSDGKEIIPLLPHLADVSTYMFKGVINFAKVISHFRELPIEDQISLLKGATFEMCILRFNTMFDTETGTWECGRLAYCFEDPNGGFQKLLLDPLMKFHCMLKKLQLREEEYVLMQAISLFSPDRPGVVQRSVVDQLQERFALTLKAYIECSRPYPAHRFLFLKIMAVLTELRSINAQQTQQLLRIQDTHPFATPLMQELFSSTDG
# Method in brief: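 Cell-based rPXR luciferase reporter assay, 2,000 cells per well, rested 5hr at 37 C before compound addition in DMSO, then 24 hr at 37 C. One-Glo reagent was added and luminescence read after 30 min at room temperature.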
# [7] = target: Voltage-gated inwardly rectifying potassium channel KCNH2 (Homo sapiens) (UniProt Q12809); test: Human Ether-a-go-go-Related Gene (hERG) channel small molecule antagonists: fluorescence cell-based qHTS assay (AID 1671200); also: nearly all actives have a fitted effect of over 50% in size; also: potency is read from the fitted curve at half-maximal effect
# Chain of Voltage-gated inwardly rectifying potassium channel KCNH2 (Homo sapiens) (Q12809 whole entry, looked up): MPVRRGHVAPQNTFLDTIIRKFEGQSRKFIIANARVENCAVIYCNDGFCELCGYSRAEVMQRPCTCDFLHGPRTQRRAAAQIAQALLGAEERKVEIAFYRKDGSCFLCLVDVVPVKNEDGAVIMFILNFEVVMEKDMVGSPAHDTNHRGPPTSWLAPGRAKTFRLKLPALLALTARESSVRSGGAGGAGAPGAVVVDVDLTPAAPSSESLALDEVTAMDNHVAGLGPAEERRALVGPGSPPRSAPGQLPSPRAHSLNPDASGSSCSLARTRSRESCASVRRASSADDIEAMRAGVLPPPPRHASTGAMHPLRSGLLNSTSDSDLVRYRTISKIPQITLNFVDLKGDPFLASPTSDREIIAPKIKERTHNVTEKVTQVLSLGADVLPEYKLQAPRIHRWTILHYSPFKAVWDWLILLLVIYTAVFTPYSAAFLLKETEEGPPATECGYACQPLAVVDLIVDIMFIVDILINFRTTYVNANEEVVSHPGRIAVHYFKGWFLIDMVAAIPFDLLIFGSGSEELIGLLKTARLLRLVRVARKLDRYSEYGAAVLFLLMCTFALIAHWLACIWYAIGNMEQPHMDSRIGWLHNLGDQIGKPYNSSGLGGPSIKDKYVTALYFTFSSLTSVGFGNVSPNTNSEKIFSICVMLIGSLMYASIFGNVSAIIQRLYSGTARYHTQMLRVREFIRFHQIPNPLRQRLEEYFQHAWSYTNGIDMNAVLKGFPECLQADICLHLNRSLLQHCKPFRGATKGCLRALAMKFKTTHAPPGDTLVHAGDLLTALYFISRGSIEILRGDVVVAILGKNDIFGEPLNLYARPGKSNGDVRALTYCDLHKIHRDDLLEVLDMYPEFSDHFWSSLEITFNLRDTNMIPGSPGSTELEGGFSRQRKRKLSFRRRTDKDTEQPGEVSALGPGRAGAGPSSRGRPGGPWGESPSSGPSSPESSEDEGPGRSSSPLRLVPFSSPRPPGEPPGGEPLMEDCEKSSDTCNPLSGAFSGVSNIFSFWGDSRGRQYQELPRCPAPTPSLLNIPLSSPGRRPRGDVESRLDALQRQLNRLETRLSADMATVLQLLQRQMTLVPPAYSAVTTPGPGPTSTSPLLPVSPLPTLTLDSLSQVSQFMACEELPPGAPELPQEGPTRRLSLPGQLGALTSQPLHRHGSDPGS
# Method in brief: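 U2OS cells expressing the channel were plated at 1000 cells/well, incubated overnight at 37 C, then loaded with FluxOR II thallium-sensitive dye for 1 h at room temperature in the dark, with a further 10 min at room temperature before stimulation.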
# [8] = target: Nuclear receptor subfamily 1 group I member 2 (Homo sapiens) (UniProt O75469); test: Human pregnane X receptor (PXR) small molecule agonists, qHTS assay (AID 1346982); also: nearly all actives have a fitted effect of over 35% in size; also: potency is read from the fitted curve at half-maximal effect
# Chain of Nuclear receptor subfamily 1 group I member 2 (Homo sapiens) (O75469 whole entry, looked up): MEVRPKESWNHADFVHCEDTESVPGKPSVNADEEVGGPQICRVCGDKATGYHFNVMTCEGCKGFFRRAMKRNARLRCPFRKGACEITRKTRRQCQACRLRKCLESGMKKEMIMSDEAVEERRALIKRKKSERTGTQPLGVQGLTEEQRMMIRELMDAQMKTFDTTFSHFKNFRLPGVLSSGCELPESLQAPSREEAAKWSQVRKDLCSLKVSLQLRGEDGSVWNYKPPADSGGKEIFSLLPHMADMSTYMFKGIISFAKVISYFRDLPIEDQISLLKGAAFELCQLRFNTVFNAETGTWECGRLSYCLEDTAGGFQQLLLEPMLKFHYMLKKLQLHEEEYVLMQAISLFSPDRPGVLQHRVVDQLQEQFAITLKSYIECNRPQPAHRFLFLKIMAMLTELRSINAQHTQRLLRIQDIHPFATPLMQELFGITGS
# Method in brief: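 Compound-induced hPXR transactivation of a CYP3A4 luciferase reporter was scored in HepG2 PXR-Luc cells over 24 hr at 37 C, 5% CO2, by luminescence.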
# [9] = target: Acetylcholinesterase (Homo sapiens) (UniProt P22303); test: Acetylcholinesterase (AChE) small molecule antagonists: colormetric cell-based qHTS assay (AID 1347395; calls by dose curve; also: nearly all actives have a fitted effect of over 30% in size; also: potency is read from the fitted curve at half-maximal effect)
# Chain of Acetylcholinesterase (Homo sapiens) (P22303 whole entry, looked up): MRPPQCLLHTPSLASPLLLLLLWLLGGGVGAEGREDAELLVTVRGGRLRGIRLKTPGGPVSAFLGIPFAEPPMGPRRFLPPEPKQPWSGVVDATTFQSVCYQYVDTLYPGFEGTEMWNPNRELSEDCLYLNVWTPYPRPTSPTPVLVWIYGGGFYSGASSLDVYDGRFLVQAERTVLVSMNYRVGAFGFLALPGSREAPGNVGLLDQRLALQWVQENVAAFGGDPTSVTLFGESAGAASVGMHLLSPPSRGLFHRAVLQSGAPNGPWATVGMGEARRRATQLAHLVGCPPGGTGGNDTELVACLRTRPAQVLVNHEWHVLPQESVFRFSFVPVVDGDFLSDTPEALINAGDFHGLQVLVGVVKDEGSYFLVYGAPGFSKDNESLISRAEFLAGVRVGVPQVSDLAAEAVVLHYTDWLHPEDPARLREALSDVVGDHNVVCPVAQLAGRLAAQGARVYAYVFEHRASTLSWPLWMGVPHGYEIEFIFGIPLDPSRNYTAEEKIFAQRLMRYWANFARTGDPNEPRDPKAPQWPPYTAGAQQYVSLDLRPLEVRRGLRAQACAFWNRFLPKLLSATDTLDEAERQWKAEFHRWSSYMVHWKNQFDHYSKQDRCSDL
# Method in brief: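 SH-SY5Y cells, plated overnight at 37 C, were exposed to compounds for 30 min at 37 C and 5% CO2. Acetylthiocholine plus DTNB was then added, and thiocholine from endogenous AChE was quantified colorimetrically after 90 min at 37 C.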
# [10] = target: Acetylcholinesterase (Homo sapiens) (UniProt P22303); test: Acetylcholinesterase (AChE) small molecule antagonists: enzyme-based qHTS assay (AID 1347397; calls by dose curve; also: nearly all actives have a fitted effect of over 55% in size; also: potency is read from the fitted curve at half-maximal effect); details: Potency: AChE enzyme activity inhibition; outcome: AChE enzyme activity inhibition
# Method in brief: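 Human recombinant acetylcholinesterase; substrate acetylthiocholine; thiocholine quantified with DTNB (colorimetric). Compound preincubation 30 min RT; reaction 10 min RT.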
# [11] = target: Acetylcholinesterase (Homo sapiens) (UniProt P22303); test: Acetylcholinesterase (AChE) small molecule antagonists: enzyme-based qHTS assay with human liver microsomes (AID 1347399; calls by dose curve; also: nearly all actives have a fitted effect of over 60% in size); details: Potency: qHTS inhibition; outcome: qHTS inhibition
# Method in brief: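 Recombinant human AChE (50 mU/mL in the enzyme mix) and human liver microsomes (0.25 mg/mL final) were preincubated with compound and NADPH (0.25 mg/mL final) for 30 min at 37 C. Acetylthiocholine/DTNB was then added; thiocholine was read colorimetrically after 10 min at room temperature.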
# [12] = target: Cytochrome P450 2D6 (Homo sapiens) (UniProt P10635); test: Cytochrome P450 Family 2 Subfamily D Member 6 (CYP2D6) small molecule antagonists: luciferase reporter qHTS assay (AID 1671196); also: nearly all actives have a fitted effect of over 50% in size; also: potency is read from the fitted curve at half-maximal effect
# Chain of Cytochrome P450 2D6 (Homo sapiens) (P10635 whole entry, looked up): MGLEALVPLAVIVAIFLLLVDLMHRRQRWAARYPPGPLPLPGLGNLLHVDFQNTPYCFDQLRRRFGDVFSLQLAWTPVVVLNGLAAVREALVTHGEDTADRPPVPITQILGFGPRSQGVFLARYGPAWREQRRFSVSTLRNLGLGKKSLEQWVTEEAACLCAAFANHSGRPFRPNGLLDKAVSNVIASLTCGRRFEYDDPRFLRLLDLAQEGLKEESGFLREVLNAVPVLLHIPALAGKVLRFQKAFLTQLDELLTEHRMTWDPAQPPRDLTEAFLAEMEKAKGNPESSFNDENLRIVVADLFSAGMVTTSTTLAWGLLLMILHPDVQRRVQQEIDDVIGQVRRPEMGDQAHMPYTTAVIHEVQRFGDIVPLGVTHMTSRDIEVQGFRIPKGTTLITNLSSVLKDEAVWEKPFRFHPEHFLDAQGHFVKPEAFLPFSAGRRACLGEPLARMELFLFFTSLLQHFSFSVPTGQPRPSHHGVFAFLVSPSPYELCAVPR
# Method in brief: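 Each well received CYP2D6 with its proluciferin substrate and chemical, sat 10 min, then got NADPH regeneration solution for 1 h at room temperature. Luminescence in RLU served as the activity measure.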
# [13] = target: Cytochrome P450 2C19 (Homo sapiens) (UniProt P33261); test: Cytochrome P450 Family 2 Subfamily C Member 19 (CYP2C19) small molecule antagonists: luciferase reporter qHTS assay (AID 1671197); also: nearly all actives have a fitted effect of over 65% in size; also: potency is read from the fitted curve at half-maximal effect
# Chain of Cytochrome P450 2C19 (Homo sapiens) (P33261 whole entry, looked up): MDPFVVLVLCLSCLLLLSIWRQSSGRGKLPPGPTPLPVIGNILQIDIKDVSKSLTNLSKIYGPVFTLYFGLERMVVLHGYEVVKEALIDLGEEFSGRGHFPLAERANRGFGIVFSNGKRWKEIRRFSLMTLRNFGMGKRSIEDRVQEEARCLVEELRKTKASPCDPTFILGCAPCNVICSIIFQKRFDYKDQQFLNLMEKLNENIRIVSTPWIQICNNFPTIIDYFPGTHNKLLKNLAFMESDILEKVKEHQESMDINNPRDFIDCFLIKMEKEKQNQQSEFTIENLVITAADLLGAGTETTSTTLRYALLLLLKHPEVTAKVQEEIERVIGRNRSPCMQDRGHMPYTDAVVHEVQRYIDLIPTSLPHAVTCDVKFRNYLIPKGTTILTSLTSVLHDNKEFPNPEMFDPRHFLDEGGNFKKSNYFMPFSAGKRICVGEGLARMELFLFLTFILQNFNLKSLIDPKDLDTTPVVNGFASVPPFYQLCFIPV
# Method in brief: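 Compounds were tested on CYP2C19 activity via proluciferin conversion to luciferin. The 37C, 1 h reaction followed NADPH addition; detection reagent stopped it.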
# [14] = target: Cytochrome P450 2C9 (Homo sapiens) (UniProt P11712); test: Cytochrome P450 Family 2 Subfamily C Member 9 (CYP2C9) small molecule antagonists: luciferase reporter qHTS assay (AID 1671198); also: nearly all actives have a fitted effect of over 50% in size; also: potency is read from the fitted curve at half-maximal effect
# Method in brief: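 CYP2C9 activity was measured with a P450-Glo proluciferin substrate. Enzyme–substrate mix was held with compound for 10 min at room temperature, then NADPH regeneration solution was added for 1 h at 37C. Luciferin product was read as luminescence.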
# [15] = target: Cytochrome P450 1A2 (Homo sapiens) (UniProt P05177); test: Cytochrome P450 Family 1 Subfamily A Member 2 (CYP1A2) small molecule antagonists: luciferase reporter qHTS assay (AID 1671199); also: nearly all actives have a fitted effect of over 50% in size; also: potency is read from the fitted curve at half-maximal effect
# Chain of Cytochrome P450 1A2 (Homo sapiens) (P05177 whole entry, looked up): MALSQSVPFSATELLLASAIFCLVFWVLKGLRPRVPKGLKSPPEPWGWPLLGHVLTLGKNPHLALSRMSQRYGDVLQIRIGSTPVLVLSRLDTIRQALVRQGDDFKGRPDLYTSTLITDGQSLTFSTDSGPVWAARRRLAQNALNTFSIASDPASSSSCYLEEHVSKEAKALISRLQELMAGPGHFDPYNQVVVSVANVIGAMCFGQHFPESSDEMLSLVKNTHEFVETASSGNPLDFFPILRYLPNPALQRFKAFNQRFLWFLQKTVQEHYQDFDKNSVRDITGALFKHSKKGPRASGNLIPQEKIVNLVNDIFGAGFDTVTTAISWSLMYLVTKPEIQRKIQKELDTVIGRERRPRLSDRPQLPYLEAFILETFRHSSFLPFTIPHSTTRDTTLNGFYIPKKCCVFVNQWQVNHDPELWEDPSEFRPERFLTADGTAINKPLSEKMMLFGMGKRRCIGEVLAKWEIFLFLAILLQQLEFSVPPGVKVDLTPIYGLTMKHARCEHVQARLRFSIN
# Method in brief: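 Enzymatic CYP1A2 assay, human, luminescent: 10 min compound–enzyme–substrate preincubation, 1 h NADPH-dependent turnover, 20 min detection step, room temperature throughout. Reduced light indicates lower CYP1A2 activity.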
# [16] = target: Cytochrome P450 3A4 (Homo sapiens) (UniProt P08684); test: Cytochrome P450 Family 3 Subfamily A Member 4 (CYP3A4) small molecule antagonists: luciferase reporter qHTS assay (AID 1671201)
# Chain of Cytochrome P450 3A4 (Homo sapiens) (P08684 whole entry, looked up): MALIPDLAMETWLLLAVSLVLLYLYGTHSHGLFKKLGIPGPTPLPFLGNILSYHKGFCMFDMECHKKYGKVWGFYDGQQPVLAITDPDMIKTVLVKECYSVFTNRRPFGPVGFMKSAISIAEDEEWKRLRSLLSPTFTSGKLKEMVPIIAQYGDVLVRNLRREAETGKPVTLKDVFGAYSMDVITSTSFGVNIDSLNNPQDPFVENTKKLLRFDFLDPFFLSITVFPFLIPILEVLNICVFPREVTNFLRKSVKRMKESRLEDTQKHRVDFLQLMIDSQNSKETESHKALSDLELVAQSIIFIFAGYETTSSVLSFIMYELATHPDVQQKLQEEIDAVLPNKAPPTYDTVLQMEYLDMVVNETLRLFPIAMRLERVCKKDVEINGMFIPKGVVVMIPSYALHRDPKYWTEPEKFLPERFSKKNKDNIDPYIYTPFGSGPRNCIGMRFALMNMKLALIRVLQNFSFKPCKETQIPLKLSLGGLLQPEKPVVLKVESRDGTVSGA
# Method in brief: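 P450-Glo CYP3A4 system with proluciferin substrate; compounds preincubated 10 min RT with enzyme-substrate mix, then NADPH regeneration added for 1 h RT. Detection reagent 20 min, luminescence read as relative luminescence units.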
# [17] = target: Acetylcholinesterase (Homo sapiens) (UniProt P22303); test: Acetylcholinesterase (AChE) small molecule antagonists: fluorescence cell-based qHTS assay (AID 1347398; calls by dose curve; also: nearly all actives have a fitted effect of over 50% in size; also: potency is read from the fitted curve at half-maximal effect); details: Potency: AChE activity; outcome: AChE activity
# Method in brief: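 Thiocholine generated from acetylthiocholine by SH-SY5Y cell AChE is detected with Thiolite Green (Ex/Em 490/520 nm) after 40 min at room temperature, following 30 min compound pretreatment at 37 C.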
# [18] = target: Nuclear receptor subfamily 1 group I member 2 (Homo sapiens) (UniProt O75469); test: CYP3A4 induction through human pregnane X receptor (PXR) by small molecules, qHTS assay (AID 1346984); also: nearly all actives have a fitted effect of over 40% in size
# Method in brief: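 Readings come from a luciferase reporter: DPX-2 cells, which are HepG2 cotransfected with PXR and a CYP3A4-promoter construct, were exposed to test compounds for 24 h at 37C before One-Glo detection.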
# [19] = target: Nuclear receptor subfamily 1 group I member 2 (Homo sapiens) (UniProt O75469); test: Human pregnane X receptor (PXR) activation by small molecules, qHTS assay (AID 1346985); also: nearly all actives have a fitted effect of over 40% in size; also: potency is read from the fitted curve at half-maximal effect
# Method in brief: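 DPX-2 cells (HepG2 co-transfected with a PXR response element and a CYP3A4-promoter luciferase construct) were seeded at 2,000 per well, rested 5 hr at 37C, then exposed to DMSO-dissolved compounds for 24 hr. Activation was read as luciferase luminescence.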
SMILES,Potency [1],Potency [2],Potency [3],Potency [4],Potency [5],max activation [6],Potency [7],Potency [8],Potency [9],Potency [10],Potency [11],Potency [12],Potency [13],Potency [14],Potency [15],Potency [16],Potency [17],outcome [18],Potency [19]
[Cl-].[Cl-].[Hg+2],7.08 µM (active) and 6.11 µM (active),inactive,483 nM (active) and 2.43 µM (active),inactive,27.2 µM (active) and 54.5 µM (active),-4.43% (inactive),38.7 µM (active) and 6.92 µM (active),–,–,–,–,–,–,–,–,–,–,–,–
C[N+]1(CCF)[C@@H]2CC[C@H]1CC(OC(=O)C(O)(c1ccccc1)c1ccccc1)C2 (stereo partly specified),inactive,inactive,inactive,inactive,inactive,–,inactive,inactive,inactive,inactive,inactive,17.4 µM (active),inactive,inactive,inactive,inactive,–,–,–
C1CCNCC1,inactive,inactive,inactive,inactive,inactive,–,inactive,inactive,inactive,inactive,inactive,–,inactive,inactive,36.8 µM (active),inactive,inactive,–,–
O=C(O)c1cc(Cl)ccc1Cl,inactive,inactive,inactive,inactive,inactive,–,inactive,inactive,inactive,inactive,inactive,–,79.3 µM (active),–,39.7 µM (active),inactive,–,–,–
c1ccc2c(c1)sc1ccccc12,inactive,inactive,inactive,inactive,inactive,-3.19% (inactive),inactive,–,inactive,inactive,inactive,inactive,–,inactive,3.17 µM (active) and 2.57 µM (active),inactive,inactive,inactive,inactive
CCOP(=S)(OCC)Oc1ccc(S(C)=O)cc1 (stereo unspecified),inactive,inactive,inactive,inactive,inactive,–,inactive,38.6 µM (active),–,inactive,inactive,inactive,–,252 nM (active),3.99 µM (active),–,–,–,–
CCc1cnc(C2=NC(C)(C(C)C)C(=O)N2)c(C(=O)O)c1 (stereo unspecified),inactive,inactive,inactive,inactive,inactive,–,inactive,inactive,inactive,–,inactive,inactive,inactive,inactive,–,inactive,inactive,–,–
Cc1cccc(C)c1NC1=NCCCS1,inactive,inactive,inactive,inactive,inactive,–,inactive,inactive,inactive,–,inactive,11 µM (active),inactive,inactive,–,–,inactive,–,–
CN1C[C@H](C(=O)N[C@]2(C)O[C@@]3(O)[C@@H]4CCCN4C(=O)[C@H](Cc4ccccc4)N3C2=O)C=C2c3cccc4[nH]cc(c34)C[C@H]21,39.8 µM (active),inactive,30.8 µM (active) and 18 µM (active),inactive,30.8 µM (active) and 22.6 µM (active),-2.24% (inactive),22 µM (active),–,1.01 µM (active) and 8.32 µM (active),5.67 µM (active),inactive,28.4 µM (active) and inactive,28.4 µM (active) and 18.6 µM (active),–,–,–,505 nM (active),inactive,2.51 µM (active)
